According to ChEMBL document CHEMBL3988442, “University of Dundee, Small-Polar-MMV Screening Library” (2021):
Among all 53,000 compounds or so, about 900 (1.7%) showed an effect of 50% or more. Many of the other results were omitted from the sample, so strong results are more common in it than they were.

system: Mycobacterium tuberculosis; assay: Cornell - Phenotypic assay to identify agents that inhibit growth of Mycobacterium tuberculosis; type: functional; parameters: scale not given: direction of the effect not stated beside the values; conditions: 10 mM as filed; unlikely as a test dose

Compared with `OC1(CN2CCCC(Cn3cncn3)C2)CCCCC1` (stereo not drawn), `Cc1nc(C)n(CC2CCCN(CCC(=O)Nc3cc(C)on3)C2)n1` (stereo not drawn) is lower in “Percent Effect” value: 2.144% for the first, -4.464% for the second.

Compared with `CNC(=O)c1sc2ccccc2c1C1CCN(c2cc(C)nc(C)n2)C1` (stereo not drawn), `CNC(=O)c1cn[nH]c1C1CCN(Cc2ccccc2F)C1` (stereo not drawn) is higher in “Percent Effect” value: -31.24% for the first, -6.719% for the second.

First: Cc1cnn(C2CCCN(C(=O)c3ccc(O)nc3)C2)c1 (stereo not drawn)
Second: Cc1cc(O)cc(C2CCCN2C(=O)c2ccncc2)n1 (stereo not drawn)
The “Percent Effect” value of the first is lower: -59.29% for the first, 3.916% for the second.

Going from `Cc1ccc(CN2CC[C@@H]3[C@@H]2CCN3C(=O)Cc2cccs2)o1.O=C(O)C(F)(F)F` to `CCn1cc2c(n1)CN(Cc1ccc(C)o1)CC2COCC1CC1.O=C(O)C(F)(F)F` (stereo not drawn), the “Percent Effect” value rises from 2.395% to 32.3%.

Going from `CC(Nc1nc(-c2ccccc2)nc2c1CCNCC2)c1cccnc1` (stereo not drawn) to `CC(Nc1nc(-c2ccccc2)nc2c1CCNCC2)c1nccs1` (stereo not drawn), the “Percent Effect” value falls from 76.64% to 28.69%.

First: Cc1cc(CC(C)Nc2nc(-c3cccnc3)nc3c2CNC3)[nH]n1 (stereo not drawn)
Second: CCc1cc(C(C)Nc2nc(-c3cccnc3)nc3c2CNC3)on1 (stereo not drawn)
The “Percent Effect” value of the first is lower: -19.02% for the first, 9.073% for the second.

Going from `CC(Nc1nc(-c2ccncc2)nc2c1CCNC2)c1ccccc1` (stereo not drawn) to `c1ccc(-c2nc3c(c(NCCc4c[nH]cn4)n2)CCNC3)cc1`, the “Percent Effect” value rises from 16.91% to 96.35%.

Compared with `Cc1cccnc1[C@H](C)Nc1nc(-c2cccnc2)nc2c1CNC2`, `CN(Cc1cccnc1)c1nc(-c2ccccn2)nc2c1CCNCC2` is lower in “Percent Effect” value: 56.46% for the first, 31.77% for the second.

First: Cc1cc(NCCNS(C)(=O)=O)nc2cc3c(cc12)CCC3
Second: COc1cc(C)c(S(=O)(=O)CC(=O)N(C)C(C)C)cc1OC
The “Percent Effect” value of the first is lower: -25.91% for the first, 1.501% for the second.

Going from `Cc1cs/c(=N\C(=O)Cn2nc(N3CCOCC3)ccc2=O)[nH]1` to `CN1CCCC(c2ccc(N3CCOCC3)cn2)C1.Cl` (stereo not drawn), the “Percent Effect” value rises from 32.69% to 35.11%.

Going from `CC(C)c1n[nH]c(C2CN(C(=O)c3ncoc3C(C)C)CCO2)n1` (stereo not drawn) to `CNC(=O)c1ccc(C2CN(C(=O)c3scnc3C)CCO2)nc1` (stereo not drawn), the “Percent Effect” value falls from -2.194% to -17.28%.

Compared with `Cc1c(-c2cccs2)nn2c(O)c3c(nc12)CN(C(=O)C1CC1)C3`, `COCC(=O)N1Cc2nc3c(C)c(-c4cccs4)nn3c(O)c2C1` is lower in “Percent Effect” value: 54.87% for the first, 3.993% for the second.

Compared with `COCCC(=O)N1Cc2nc3c(C)c(-c4cccs4)nn3c(O)c2C1`, `CCn1cc2c(n1)CN(Cc1sccc1C)CC2COCC1CC1.O=C(O)C(F)(F)F` (stereo not drawn) is higher in “Percent Effect” value: 39.74% for the first, 57.43% for the second.

First: CC(C)c1ncc(CN2CCOC(C(=O)Nc3ccccc3)C2)cn1 (stereo not drawn)
Second: Cc1nc(CNC2CCN(Cc3ccccc3)C2)sc1C (stereo not drawn)
The “Percent Effect” value of the first is lower: -3.657% for the first, 5.497% for the second.

Going from `COc1ccc(Cl)cc1-c1nc(N)nc(N)n1` to `COc1ccc(Cl)cc1-c1nc(N)nc(N(C)C)n1`, the “Percent Effect” value rises from -5.371% to 31.47%.

Going from `CCCN(CCC)c1nc(N)nc(-c2cc(Cl)ccc2OC)n1` to `CCn1nccc1CN(C)c1[nH]cnc2nc(C)nc1-2`, the “Percent Effect” value falls from 61.82% to 1.62%.

First: CN1CCO[C@H]2CN(C(=O)c3ccoc3)C[C@H]21.O=C(O)C(F)(F)F
Second: COCC1CN(Cc2ccc(F)cc2)Cc2nn(C)cc21.O=C(O)C(F)(F)F (stereo not drawn)
The “Percent Effect” value of the first is lower: 6.414% for the first, 21.43% for the second.

Compared with `Cl.NCCc1cn(Cc2ccccn2)c2ccccc12`, `c1ccc(-c2nc(CCNCc3ccncc3)co2)cc1` is lower in “Percent Effect” value: -5.41% for the first, -12.86% for the second.

First: CN(C)C(=O)c1cn2cc(-c3ccccc3Cl)n(CC3CC3)c(=O)c2n1
Second: CNC(=O)c1cn2cc(-c3ccccc3Cl)n(CC3CC3)c(=O)c2n1
The “Percent Effect” value of the first is lower: 8.491% for the first, 16.32% for the second.

Going from `CCNC(=O)c1cn2cc(-c3ccccc3Cl)n(CC3CC3)c(=O)c2n1` to `CC(=O)c1ccn(CC(=O)Nc2nn(CC3CC3)c3ccccc23)n1`, the “Percent Effect” value falls from 93.59% to 23.92%.

First: CC(=O)N1CCc2[nH]cnc2C12CCN(C(=O)Cc1cccs1)CC2
Second: O=C(O)C(F)(F)F.O=C1COC2(CCN(Cc3nccs3)CC2)CN1c1ccccc1
The “Percent Effect” value of the first is lower: 5.963% for the first, 8.785% for the second.

First: Cc1nc(CN2CCCC(NCc3sccc3C)C2)no1 (stereo not drawn)
Second: Cc1nc(CCNC2CCN(Cc3ccccc3)C2)sc1C (stereo not drawn)
The “Percent Effect” value of the first is lower: -19.65% for the first, 2.096% for the second.

Compared with `COCCN1CCCC(c2ncc(C(=O)N3CCOCC3)c(C)n2)C1` (stereo not drawn), `COc1c(C2CCCN2C(=O)c2cncnc2C)c(C)nn1C` (stereo not drawn) is lower in “Percent Effect” value: -5.414% for the first, -27.58% for the second.

Compared with `Cc1cccc(NC2CCN(C(=O)Nc3cc(C)on3)CC2)n1`, `Cc1cccc(NC2CCN(C(=O)Nc3ccncc3)CC2)n1` is higher in “Percent Effect” value: -41.3% for the first, -35.06% for the second.

First: Cc1cccc(NC2CCN(C(=O)Nc3cc(F)cc(F)c3)CC2)n1
Second: Cc1cccc(NC2CCN(C(=O)Nc3ccc(F)c(F)c3)CC2)n1
The “Percent Effect” value of the first is lower: -33.08% for the first, 108.1% for the second.

First: Cc1cccc(NC2CCN(C(=O)Nc3cc(F)ccc3F)CC2)n1
Second: Cc1cccc(NC2CCN(C(=O)Nc3cccc4[nH]ccc34)CC2)n1
The “Percent Effect” value of the first is lower: 0.502% for the first, 103.5% for the second.

Compared with `Cc1cnn(CCNCc2ccc(OCc3csc(C)n3)cc2)c1`, `Cc1cnn(CCNCc2csc(C)n2)c1` is lower in “Percent Effect” value: 22% for the first, 2.389% for the second.

Going from `Cc1ccc(OCc2nc(CNCCn3cccn3)cs2)cc1` to `c1ccc(OCc2nc(CNCCn3cccn3)cs2)cc1`, the “Percent Effect” value falls from 44.09% to -6.946%.

First: Cc1cnn(CCCNCc2csc(COc3ccccc3)n2)c1
Second: Cc1cnn(CCNCc2csc(COc3ccccc3)n2)c1
The “Percent Effect” value of the first is higher: 86.59% for the first, 79.25% for the second.

Going from `CCc1ccc(-n2c(=O)[nH]c3nc(N4CCSCC4)ncc3c2=O)cc1` to `COc1ccc(CN2CCN(c3ncc(Cl)cn3)CC2)cc1`, the “Percent Effect” value rises from -3.279% to 15.9%.

Compared with `Cc1nc(-c2ccncc2)ncc1C(C)NC(=O)Cn1ccccc1=O` (stereo not drawn), `O=C(c1ccncc1)N1CCC(Cc2cnc3[nH]ccc3c2)CC1` is lower in “Percent Effect” value: -23.83% for the first, -105.2% for the second.

Compared with `O=C(CC1CCCC1)N1CCOC(c2nc(-c3ncccn3)no2)C1` (stereo not drawn), `Cc1cc(C2CCCCN2C(=O)c2ccsc2)nc2nccn12` (stereo not drawn) is lower in “Percent Effect” value: 12.79% for the first, -13.93% for the second.

Compared with `CN(C)C(=O)C1(C)CN(Cc2cn(C)c3ccccc23)CCO1` (stereo not drawn), `CN(C)C(=O)C1(C)CN(Cc2cn(C)c3ccc(F)cc23)CCO1` (stereo not drawn) is lower in “Percent Effect” value: 34.96% for the first, 20.08% for the second.

First: CNC(=O)C1(C)CN(Cc2cn(C)c3ccc(F)cc23)CCO1 (stereo not drawn)
Second: Cc1ccccc1CN1CCCN(C(=O)c2ccn(C)c(=O)c2)CC1
The “Percent Effect” value of the first is higher: 75.75% for the first, -39.51% for the second.

First: CCOCC1CN(Cc2ccc(OC)cc2)Cc2nn(C)cc21.O=C(O)C(F)(F)F (stereo not drawn)
Second: COCC1CN(Cc2ccc(OC)cc2)Cc2nn(C)cc21.O=C(O)C(F)(F)F (stereo not drawn)
The “Percent Effect” value of the first is lower: -10.16% for the first, 102.7% for the second.

Going from `CCn1cc2c(n1)CN(Cc1ccc(F)cc1)CC2COCC1CC1.O=C(O)C(F)(F)F` (stereo not drawn) to `COC(=O)c1ccn(CC(=O)Nc2nn(CC3CC3)c3ccccc23)n1`, the “Percent Effect” value rises from 11.94% to 50.91%.

Compared with `COCCC(=O)N1CCCC([C@@H]2C[C@H](C(F)F)n3ncnc3N2)C1` (stereo partly drawn), `Cc1cc(NC(=O)CN2CCN(C3CCCC3)C(=O)C2)nn1C` is higher in “Percent Effect” value: 3.93% for the first, 12.31% for the second.

Compared with `CCCS(=O)(=O)N1CC(=O)N(Cc2cccc(OC)c2OC)CC(O)C1` (stereo not drawn), `COc1ccccc1Oc1cncc(C2CCCN(C)C2)n1` (stereo not drawn) is higher in “Percent Effect” value: 0.4174% for the first, 10.25% for the second.

Going from `CCc1n[nH]c(C(=O)NCCn2nccc2C)c1C` to `Cc1csc(C(Cc2ccsc2)NC(=O)c2cc(=O)n(C)c(=O)n2C)n1` (stereo not drawn), the “Percent Effect” value rises from -14.26% to -13.69%.

Going from `COCCN(C)C(C(=O)O)c1ccc2ccccc2c1` (stereo not drawn) to `CCn1nc(NC(=O)Cn2ccc(C(C)=O)n2)c2ccccc21`, the “Percent Effect” value rises from -16.36% to 6.087%.

First: CCc1ccc(CN2CCN(c3ncc(Cl)cn3)CC2)nc1
Second: CCc1ccc(CN2CCN(c3ccc(Cl)nn3)CC2)nc1
The “Percent Effect” value of the first is higher: 55.1% for the first, 44.3% for the second.

First: Cc1ccc(-c2nc(CCNCc3ccncc3)co2)cc1
Second: COc1ccc(-c2nc(CCNCc3ccncc3)co2)cc1
The “Percent Effect” value of the first is higher: 55.33% for the first, 44.79% for the second.

First: CO[C@@H]1CN(C)S(=O)(=O)[C@@]12CCN(Cc1ccccc1)C2
Second: COC1CCN(C(=O)c2c(Cl)c3ccccc3n2C)CC1
The “Percent Effect” value of the first is lower: 9.469% for the first, 49.28% for the second.

Going from `CC(C)c1cc(C2CCCN2C(=O)CN2C(=O)OC(C)(C)C2=O)no1` (stereo not drawn) to `Cn1cc(C2CCCN2C(=O)c2cn(-c3ccccc3)nn2)cn1` (stereo not drawn), the “Percent Effect” value falls from 16.26% to -26.03%.

Going from `CN(Cc1ncc[nH]1)c1nc(-c2ccccn2)nc2c1CCNCC2` to `CN(Cc1nccs1)c1nc(-c2ccccn2)nc2c1CCNCC2`, the “Percent Effect” value falls from 56.27% to 28.38%.

Going from `OCC1CN(Cc2nc(C(F)(F)F)cs2)c2ccccc2O1` (stereo not drawn) to `Cc1csc(CN2CC(CO)Oc3ccccc32)n1` (stereo not drawn), the “Percent Effect” value falls from 105.7% to 26.95%.

First: CN(Cc1nc(C(F)(F)F)cs1)C(=O)CCc1ccccn1
Second: Cc1nc(CN2CC(CO)Oc3ccccc32)sc1C (stereo not drawn)
The “Percent Effect” value of the first is lower: 3.481% for the first, 83.41% for the second.

First: CC(C)c1nc2oc(C(=O)N3CCOCC3)c(N)c2c2c1CCCC2
Second: CCOC1CCN(C(=O)c2c(Cl)c3ccccc3n2C)CC1
The “Percent Effect” value of the first is lower: 5.641% for the first, 55.05% for the second.

First: Cn1c(C(=O)N2CCC(CC(N)=O)CC2)c(Cl)c2ccccc21
Second: Cc1ccccc1CN1CCCN(S(=O)(=O)N(C)C2CCCCC2)CC1
The “Percent Effect” value of the first is lower: -5.817% for the first, 58.2% for the second.

First: CN(C1CCCCC1)S(=O)(=O)N1CCN(Cc2ccco2)CC1
Second: CN(C1CCCCC1)S(=O)(=O)N1CCN(Cc2ccon2)CC1
The “Percent Effect” value of the first is lower: 2.513% for the first, 27.01% for the second.

Compared with `CCOCCC1(CNC(=O)c2ccncc2)CCC1`, `c1cc(-c2nc3c(c(NCCc4c[nH]cn4)n2)CCNCC3)ccn1` is lower in “Percent Effect” value: 19.62% for the first, -23.76% for the second.

`c1nc(CCNc2nc(C3CC3)nc3c2CCNCC3)c[nH]1` was tested, and the “Percent Effect” value was 8.345%.
